Assay results reported in PubChem BioAssay (Tox21).
Records with an inconclusive call do not appear. Where a call stands in place of a potency, no number is given. Values without a mark were called inactive. Activity calls are given as the source filed them. Unless noted, calls follow the shape of the dose curve; as a rule, active = well fitted curve in the direction sought with a large enough effect in the repeat runs; inconclusive = weak or mixed curves; inactive = no such curve, though single readings can be large; an effect the other way counts as inactive or inconclusive.

Legend:
[1] = qHTS assay to identify aromatase inhibitors - cell viability counter screen (AID 743084);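 also: cells stimulated with testosterone during compound exposure; nearly all actives have a fitted effect of over 55% in size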; also: potency is read from the fitted curve at half-maximal effect
[2] = biological target: Aryl hydrocarbon receptor (Homo sapiens) (UniProt P35869); assay: qHTS assay to identify small molecule that activate the aryl hydrocarbon receptor (AhR) signaling pathway (AID 743085); also: nearly all actives have a fitted effect of over 15% in size; also: potency is read from the fitted curve at half-maximal effect;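 as to activation: HG2L7.5c1 human HepG2 liver cells with stably integrated DRE-driven firefly reporter; series mostly up to about 70 µM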
Sequence of Aryl hydrocarbon receptor (Homo sapiens) (P35869 whole entry, looked up): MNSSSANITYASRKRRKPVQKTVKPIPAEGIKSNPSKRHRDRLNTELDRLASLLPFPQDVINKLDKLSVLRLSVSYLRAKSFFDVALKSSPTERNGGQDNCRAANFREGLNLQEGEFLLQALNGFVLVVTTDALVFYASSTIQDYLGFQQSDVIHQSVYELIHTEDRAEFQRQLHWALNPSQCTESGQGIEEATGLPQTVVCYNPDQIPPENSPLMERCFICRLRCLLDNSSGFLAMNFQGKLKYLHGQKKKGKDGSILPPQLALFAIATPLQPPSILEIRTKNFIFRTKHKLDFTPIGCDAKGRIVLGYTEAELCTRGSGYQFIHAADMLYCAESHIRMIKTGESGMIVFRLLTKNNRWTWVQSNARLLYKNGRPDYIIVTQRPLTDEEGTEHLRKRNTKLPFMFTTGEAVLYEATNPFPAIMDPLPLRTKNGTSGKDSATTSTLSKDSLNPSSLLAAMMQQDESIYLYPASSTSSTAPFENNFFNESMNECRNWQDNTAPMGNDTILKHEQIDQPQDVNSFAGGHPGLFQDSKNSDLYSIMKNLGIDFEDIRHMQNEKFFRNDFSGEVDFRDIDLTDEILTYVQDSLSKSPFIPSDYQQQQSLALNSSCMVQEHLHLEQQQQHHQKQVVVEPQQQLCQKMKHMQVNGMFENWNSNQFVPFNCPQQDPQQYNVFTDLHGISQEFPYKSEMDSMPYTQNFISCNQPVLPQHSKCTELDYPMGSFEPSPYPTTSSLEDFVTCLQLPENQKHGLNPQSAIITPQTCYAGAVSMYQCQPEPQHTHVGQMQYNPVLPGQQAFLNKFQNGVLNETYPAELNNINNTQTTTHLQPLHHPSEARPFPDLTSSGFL
Outline: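 HepG2 cells stably carrying a 20-DRE firefly luciferase reporter (HG2L7.5c1) treated with compound for 24 hr at 37C. Luciferase read by ONE-Glo luminescence, with CellTiter-Fluor viability read first.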

[3] = qHTS assay to identify small molecule that activate the aryl hydrocarbon receptor (AhR) signaling pathway - cell viability counter screen (AID 743086); also: nearly all actives have a fitted effect of over 45% in size; also: potency is read from the fitted curve at half-maximal effect
Outline: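 HepG2-AhR-luc (HG2L7.5c1) cells, 4000/well, treated 24 h at 37 C with compound; viability measured as CellTiter-Fluor fluorescence after 30 min in the same wells as the luciferase read.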

[4] = biological target: Peroxisome proliferator-activated receptor gamma (Homo sapiens) (UniProt P37231); assay: qHTS assay to identify small molecule agonists of the peroxisome proliferator-activated receptor gamma (PPARg) signaling pathway (AID 743094; active = well fitted activation curve with a large enough effect in the signal ratio in the repeat runs, not every such curve was filed as active; the % refers to the signal ratio)
Sequence of Peroxisome proliferator-activated receptor gamma (Homo sapiens) (P37231 whole entry, looked up): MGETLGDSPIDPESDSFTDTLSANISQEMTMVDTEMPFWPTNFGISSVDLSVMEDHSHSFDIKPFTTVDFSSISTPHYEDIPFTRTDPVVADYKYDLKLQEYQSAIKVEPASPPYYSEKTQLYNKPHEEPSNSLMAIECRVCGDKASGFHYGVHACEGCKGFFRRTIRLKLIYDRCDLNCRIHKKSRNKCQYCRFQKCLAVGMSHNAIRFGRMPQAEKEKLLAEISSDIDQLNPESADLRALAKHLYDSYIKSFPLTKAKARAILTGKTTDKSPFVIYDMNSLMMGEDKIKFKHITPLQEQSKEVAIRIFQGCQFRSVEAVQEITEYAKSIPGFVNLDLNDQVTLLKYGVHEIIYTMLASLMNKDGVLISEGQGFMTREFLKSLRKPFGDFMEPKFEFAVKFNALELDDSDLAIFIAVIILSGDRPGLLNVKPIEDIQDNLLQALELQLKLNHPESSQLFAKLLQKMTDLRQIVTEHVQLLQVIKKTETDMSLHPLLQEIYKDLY
Outline: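 GeneBLAzer PPARg UAS-bla HEK293H cells carrying a stably integrated beta-lactamase reporter were pre-incubated 5 h at 37C, then exposed to compounds in DMSO for 17 h at 37C; LiveBLAzer B/G FRET substrate was added for 1 h at room temperature and fluorescence read.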

[5] = qHTS assay to identify small molecule antagonists of the peroxisome proliferator-activated receptor gamma (PPARg) signaling pathway - cell viability counter screen (AID 743194); also: nearly all actives have a fitted effect of over 55% in size
Outline: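 Cytotoxicity counter screen in PPARg-bla HEK293H cells, same wells as reporter assay. Compounds plus 50 nM rosiglitazone (final) for 17 h at 37 C, then viability read by CellTiter-Glo luminescence.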

[6] = qHTS assay for small molecule agonists of the antioxidant response element (ARE) signaling pathway (AID 743202; active = well fitted activation curve with a large enough effect in the signal ratio in the repeat runs, not every such curve was filed as active; the % refers to the signal ratio; also: potency is read from the fitted curve at half-maximal effect)
Outline: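 ARE-bla HepG2 cells (beta-lactamase reporter under the antioxidant response element), plated 5 hours, then exposed to compounds 16 hours at 37 C. LiveBLAzer B/G FRET substrate added for 2 hours at room temperature; fluorescence intensity read.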

[7] = qHTS assay for small molecule agonists of the antioxidant response element (ARE) signaling pathway - cell viability counter screen (AID 743203; calls by dose curve; also: nearly all actives have a fitted effect of over 55% in size)
Outline: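 CellSensor ARE-bla HepG2 cells, 2,000 per well, rested 5 hrs at 37C/5% CO2, then exposed to compound in DMSO for 16 hrs; viability read as CellTiter-Glo luminescence after 30 min at room temperature, in the reporter wells.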

[8] = qHTS assay for small molecule activators of the heat shock response signaling pathway - cell viability counter screen (AID 743209); also: nearly all actives have a fitted effect of over 50% in size
Outline: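 CellSensor HSE-bla HeLa cells, plated overnight at 37 C/5% CO2, were exposed to compounds in DMSO for 5 h at 37 C. Viability was then read in the same wells by CellTiter-Glo luminescence after 30 min at room temperature.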

[9] = qHTS assay for small molecule activators of the heat shock response signaling pathway (AID 743210; active = well fitted activation curve with a large enough effect in the signal ratio in the repeat runs, with a control signal flat, not every such curve was filed as active; the % refers to the signal ratio; also: series mostly up to about 63 µM)
Outline: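 HSE-bla HeLa cells (beta-lactamase reporter under heat shock response elements), plated overnight, then exposed to compounds 5 h at 37 C; LiveBLAzer B/G FRET substrate added, 2.5 h at room temperature, fluorescence intensity read.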

[10] = qHTS assay to identify small molecule agonists of the peroxisome proliferator-activated receptor delta (PPARd) signaling pathway - cell viability counter screen (AID 743211); also: nearly all actives have a fitted effect of over 55% in size
Outline: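 PPARd-bla HEK293H cells (3000/well) were pre-incubated 5 h at 37 C, then exposed to compound for 17 h at 37 C. After 2 h with LiveBLAzer substrate, CellTiter-Glo was added to the same wells; luminescence read after 30 min at room temperature.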

[11] = biological target: Peroxisome proliferator-activated receptor delta (Homo sapiens) (UniProt Q03181); assay: qHTS assay to identify small molecule agonists of the peroxisome proliferator-activated receptor delta (PPARd) signaling pathway (AID 743212; calls by dose curve)
Sequence of Peroxisome proliferator-activated receptor delta (Homo sapiens) (Q03181 whole entry, looked up): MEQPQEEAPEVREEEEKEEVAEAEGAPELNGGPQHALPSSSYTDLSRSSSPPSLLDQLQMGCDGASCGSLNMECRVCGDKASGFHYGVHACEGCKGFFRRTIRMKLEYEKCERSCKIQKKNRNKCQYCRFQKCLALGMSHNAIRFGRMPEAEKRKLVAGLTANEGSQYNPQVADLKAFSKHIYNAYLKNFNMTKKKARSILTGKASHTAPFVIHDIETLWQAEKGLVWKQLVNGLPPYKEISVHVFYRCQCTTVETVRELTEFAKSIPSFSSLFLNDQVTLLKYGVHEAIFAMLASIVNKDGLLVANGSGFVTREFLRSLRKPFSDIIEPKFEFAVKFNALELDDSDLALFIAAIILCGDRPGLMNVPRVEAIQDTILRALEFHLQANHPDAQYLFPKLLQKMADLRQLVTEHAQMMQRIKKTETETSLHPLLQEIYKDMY
Outline: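 GeneBLAzer UAS-bla HEK293H cells carrying a PPARδ construct were exposed to compounds at 37 °C. Beta-lactamase activity was read by FRET fluorescence after 2 h at room temperature with LiveBLAzer B/G substrate.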

[12] = qHTS assay to identify small molecule antagonists of the peroxisome proliferator-activated receptor delta (PPARd) signaling pathway - cell viability counter screen (AID 743213); also: nearly all actives have a fitted effect of over 50% in size
Outline: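 HEK293H PPARd UAS-bla cells, 5 h pre-incubation, compound + L165041 300 nM final, 17 h 37 C; B/G FRET substrate 2 h RT; then CellTiter-Glo 30 min RT, luminescence.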

[13] = biological target: Peroxisome proliferator-activated receptor delta (Homo sapiens) (UniProt Q03181); assay: qHTS assay to identify small molecule antagonists of the peroxisome proliferator-activated receptor delta (PPARd) signaling pathway (AID 743215; active = well fitted inhibition curve with a large enough effect in the signal ratio in the repeat runs, not every such curve was filed as active; the % refers to the signal ratio;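 also: cells stimulated with agonist L165041 at 300 nM final during compound exposure; series mostly up to about 62 µM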)
Outline: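 PPARd UAS-bla HEK293H cells were pre-incubated 5 h at 37 C, then given test compounds in DMSO plus agonist L165041 (300 nM final). After 17 h at 37 C, beta-lactamase FRET substrate was added; fluorescence read after 2 h at room temperature.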

[14] = qHTS assay to identify small molecule antagonists of the farnesoid-X-receptor (FXR) signaling pathway - cell viability counter screen (AID 743221; active = well fitted cell-killing curve with a large enough effect in the repeat runs, not every such curve was filed as active; also: nearly all actives have a fitted effect of over 50% in size)
Outline: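 GeneBLAzer FXR-UAS-bla HEK 293T cells, compound plus chenodeoxycholic acid (50 uM final), 16 h at 37 C. CellTiter-Glo added to the same wells after the beta-lactamase read; luminescence read after 30 min at room temperature as viability.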

[15] = biological target: Vitamin D3 receptor (Homo sapiens) (UniProt P11473); assay: qHTS assay to identify small molecule agonists of the vitamin D receptor (VDR) signaling pathway (AID 743222; calls by dose curve)
Sequence of Vitamin D3 receptor (Homo sapiens) (P11473 whole entry, looked up): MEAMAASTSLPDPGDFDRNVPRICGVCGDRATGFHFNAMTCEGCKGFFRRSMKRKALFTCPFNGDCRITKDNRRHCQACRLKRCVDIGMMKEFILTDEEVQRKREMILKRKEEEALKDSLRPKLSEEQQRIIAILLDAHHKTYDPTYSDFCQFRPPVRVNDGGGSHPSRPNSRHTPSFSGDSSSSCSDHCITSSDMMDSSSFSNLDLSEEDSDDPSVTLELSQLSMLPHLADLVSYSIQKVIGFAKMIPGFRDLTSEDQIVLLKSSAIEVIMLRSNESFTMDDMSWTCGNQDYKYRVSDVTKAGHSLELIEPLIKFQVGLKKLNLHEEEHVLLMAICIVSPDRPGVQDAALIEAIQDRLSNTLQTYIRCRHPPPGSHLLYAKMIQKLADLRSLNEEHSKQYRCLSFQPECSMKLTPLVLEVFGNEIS
Outline: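 VDR-bla cells were plated 4 h at 37C/5% CO2, then exposed to compounds in DMSO for 16 h. After LiveBLAzer B/G FRET substrate addition and 2 h at room temperature, beta-lactamase reporter fluorescence was read.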

[16] = qHTS assay to identify small molecule agonists of the farnesoid-X-receptor (FXR) signaling pathway - cell viability counter screen (AID 743218); also: nearly all actives have a fitted effect of over 45% in size
Outline: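 FXR-UAS-bla HEK 293T cells, plated 5 h at 37 C, were exposed to compounds for 16 h at 37 C. CellTiter-Glo was then added to the same wells as the bla readout; luminescence read after 30 min at room temperature.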

[17] = biological target: Bile acid receptor (Homo sapiens) (UniProt Q96RI1); assay: qHTS assay to identify small molecule agonists of the farnesoid-X-receptor (FXR) signaling pathway (AID 743220; active = well fitted activation curve with a large enough effect in the signal ratio in the repeat runs, not every such curve was filed as active; the % refers to the signal ratio)
Sequence of Bile acid receptor (Homo sapiens) (Q96RI1 whole entry, looked up): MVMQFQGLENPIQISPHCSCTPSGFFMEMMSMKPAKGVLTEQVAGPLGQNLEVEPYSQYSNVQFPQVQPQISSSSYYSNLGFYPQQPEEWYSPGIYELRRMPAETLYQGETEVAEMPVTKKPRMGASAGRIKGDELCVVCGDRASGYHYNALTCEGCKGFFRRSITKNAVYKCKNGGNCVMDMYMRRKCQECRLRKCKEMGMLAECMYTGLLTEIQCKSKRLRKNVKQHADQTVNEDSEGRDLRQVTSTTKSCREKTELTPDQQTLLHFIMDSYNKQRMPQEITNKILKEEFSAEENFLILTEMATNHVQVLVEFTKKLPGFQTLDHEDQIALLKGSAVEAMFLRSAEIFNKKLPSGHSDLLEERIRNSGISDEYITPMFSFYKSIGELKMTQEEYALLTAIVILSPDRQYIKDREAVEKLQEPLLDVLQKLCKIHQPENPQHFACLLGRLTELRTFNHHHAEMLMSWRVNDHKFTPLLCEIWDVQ
Outline: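 Beta-lactamase reporter under UAS control in GeneBLAzer FXR HEK 293T cells (5000/well) measured with LiveBLAzer FRET substrate after 2 h at room temperature. Compound exposure lasted 16 h at 37C.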

[18] = biological target: Vitamin D3 receptor (Homo sapiens) (UniProt P11473); assay: qHTS assay to identify small molecule antagonists of the vitamin D receptor (VDR) signaling pathway (AID 743223; active = well fitted inhibition curve with a large enough effect in the signal ratio in the repeat runs, not every such curve was filed as active; the % refers to the signal ratio)
Outline: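 VDR-bla cells were treated with compound plus 3 nM final 1alpha,25-dihydroxyvitamin D3 for 16 h at 37C. Beta-lactamase reporter read by B/G FRET substrate fluorescence after 2 h at room temperature. qHTS format.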

[19] = biological target: Bile acid receptor (Homo sapiens) (UniProt Q96RI1); assay: qHTS assay to identify small molecule antagonists of the farnesoid-X-receptor (FXR) signaling pathway (AID 743217; active = well fitted inhibition curve with a large enough effect in the signal ratio in the repeat runs, not every such curve was filed as active; the % refers to the signal ratio)
Outline: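 FXR-UAS-bla HEK 293T cells pre-incubated 5 h at 37 °C, then exposed to compounds with chenodeoxycholic acid (50 uM final) for 16 h at 37 °C. Beta-lactamase reporter read by LiveBLAzer B/G FRET substrate fluorescence after 2 h at room temperature.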

[20] = biological target: Peroxisome proliferator-activated receptor gamma (Homo sapiens) (UniProt P37231); assay: qHTS assay to identify small molecule antagonists of the peroxisome proliferator-activated receptor gamma (PPARg) signaling pathway (AID 743191; calls by dose curve; also: series mostly up to about 63 µM; nearly all actives have a fitted effect of over 30% in size)
Outline: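 GeneBLAzer PPARg UAS-bla HEK293H cells, 5 h post-plating, exposed to compounds 17 h at 37C. LiveBLAzer B/G FRET substrate added for 1 h at room temperature; beta-lactamase reporter read by fluorescence intensity.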

SMILES	Potency [1]	Potency [2]	Potency [3]	Potency [4]	Potency [5]	Potency [6]	Potency [7]	outcome [8]	outcome [9]	Potency [10]	Potency [11]	Potency [12]	outcome [13]	Potency [14]	outcome [15]	Potency [16]	outcome [17]	outcome [18]	outcome [19]	Potency [20]
CCC(=O)O[C@@H]1C[C@H]2CC[C@]1(C)C2(C)C	inactive	inactive	inactive	inactive	inactive	inactive	inactive	inactive	inactive	inactive	inactive	inactive	inactive	inactive	inactive					
O=C(OCCCCCOC(=O)c1ccccc1)c1ccccc1	inactive	inactive	inactive	inactive		inactive	inactive	inactive	inactive	inactive	inactive	inactive	inactive	inactive		inactive				
COc1cc(CNC(=O)CCCC/C=C/C(C)C)ccc1O	inactive	inactive	inactive	inactive	inactive	47.3 µM (active)	inactive	inactive	inactive	inactive			inactive	inactive		inactive	inactive	inactive		
O=C1c2ccccc2C(=O)C1c1ccc2cc(S(=O)(=O)O)cc(S(=O)(=O)O)c2n1	29.5 µM (active)	inactive	33.1 µM (active)	inactive	inactive	5.25 µM (active)	inactive	inactive	inactive	inactive	inactive	inactive	inactive	inactive						
CCOc1ccccc1O	inactive	inactive	inactive	inactive	inactive	inactive	inactive	inactive	inactive	inactive	inactive	inactive	inactive	inactive	inactive	inactive	inactive		inactive	
O=C(O)c1ccccc1-n1cc(C(=O)O)c(=O)c2cc(Nc3c(F)cc(F)cc3Cl)c(Cl)cc21	inactive	inactive	inactive	inactive		inactive	inactive	inactive	inactive	inactive	inactive	inactive	inactive	inactive	inactive	inactive	inactive	inactive	inactive	inactive
Clc1cccc(C(c2ccc3nc[nH]c3c2)n2ccnc2)c1 (centres undefined)	inactive	2.66 µM (active)	inactive	inactive	inactive	inactive	inactive	inactive	inactive	inactive	inactive	inactive	inactive	inactive	inactive	inactive	inactive	inactive	inactive	
CCCCCCCCC(=O)OCC(C)OC(=O)CCCCCCCC (centres undefined)	inactive	inactive	inactive	inactive	inactive	inactive	inactive	inactive		inactive	inactive		inactive	inactive	inactive	inactive		inactive		
